Active and inactive are the calls of the source. The calls were made as follows: active = hit-call score of the fitted dose curve at least 0.9, where 1 is the maximum; inactive = score below 0.9.
System: not listed separately
Assay: ATG_Ets_CIS: Attagene CIS-FACTORIAL HepG2 Assay for human Erythroblast Transformation Specific (ETS) (AID 2282941)
Settings: HepG2 ETS cis-reporter transcription, actives raise or lower the signal
Outline: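 Bidirectional fit versus DMSO of reporter mRNA signal, detected by RT-PCR and capillary electrophoresis in HepG2 cells transiently transfected with cis-element reporters and dosed 24 h.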
For `CC(C#N)CCC#N` (stereo not drawn), the outcome was “inactive”. In the case of `CN(C)N=O`, the outcome was “inactive”. With `Cc1ccc(N)cc1Cl` the outcome was “inactive”. In the case of `Oc1cccc2cccnc12`, the outcome was “inactive”. For `BrCCBr`, the outcome was “inactive”. For `O=C(O)C(F)(F)C(F)(F)C(F)(F)C(F)(F)C(F)(F)C(F)(F)C(F)(F)C(F)(F)C(F)(F)C(F)(F)F`, the outcome was “inactive”. For `CC(C)(OO)c1ccccc1`, the outcome was “inactive”. In the case of `CC(C)(C)c1cc(O)ccc1O`, the outcome was “inactive”. With `COP(=S)(OC)Oc1ccc(Sc2ccc(OP(=S)(OC)OC)cc2)cc1` the outcome was “inactive”. In the case of `CC(C)c1cccc(C(C)C)c1O`, the outcome was “inactive”. In the case of `O=[N+]([O-])c1ccc(O)c([N+](=O)[O-])c1`, the outcome was “inactive”. For `COC(=O)c1sccc1S(=O)(=O)NC(=O)Nc1nc(C)nc(OC)n1`, the outcome was “inactive”. For `CC1(C)CCC(Cc2ccc(Cl)cc2)C1(O)Cn1cncn1` (stereo not drawn), the outcome was “inactive”. With `COC[C@H](C)N(C(=O)CCl)c1c(C)csc1C` the outcome was “inactive”. With `CCOC(=O)Nc1cccc(OC(=O)Nc2ccccc2)c1` the outcome was “inactive”. In the case of `ClCc1ccccn1`, the outcome was “inactive”. In the case of `CCCCP(CCCC)CCCC`, the outcome was “inactive”. In the case of `O=C(Cl)c1ccc(Cl)cc1`, the outcome was “inactive”. For `CC1CN1P(=O)(N1CC1C)N1CC1C` (stereo not drawn), the outcome was “inactive”. With `O=P(O)(O)CN(CP(=O)(O)O)CP(=O)(O)O` the outcome was “inactive”. With `ClCCBr` the outcome was “inactive”. With `Oc1ccc(-c2ccccc2)cc1` the outcome was “inactive”. In the case of `CCOP(=O)(CN(CCO)CCO)OCC`, the outcome was “inactive”. In the case of `CC(C)c1ccc(CO)cc1`, the outcome was “inactive”. In the case of `C[C@]12CCC(=O)C[C@@H]1CC[C@@H]1[C@@H]2CC[C@]2(C)[C@@H](O)CC[C@@H]12`, the outcome was “inactive”. In the case of `ClC1(Cl)C2(Cl)C3(Cl)C4(Cl)C(Cl)(Cl)C5(Cl)C3(Cl)C1(Cl)C5(Cl)C24Cl` (stereo not drawn), the outcome was “inactive”. In the case of `Nc1ccc(N=Nc2ccc(-c3ccc(N=Nc4c(S(=O)(=O)O)cc5cc(S(=O)(=O)O)c(N=Nc6ccccc6)c(O)c5c4N)cc3)cc2)c(N)c1`, the outcome was “inactive”. In the case of `Cc1ccccc1N`, the outcome was “inactive”. For `CC(=[OH+])/C=C(/C)[O-].CC(=[OH+])/C=C(/C)[O-].CC(=[OH+])/C=C(/C)[O-].[Fe]`, the outcome was “inactive”. With `Fc1ccc(C2(Cn3cncn3)OC2c2ccccc2Cl)cc1` (stereo not drawn) the outcome was “inactive”. For `O=[N+]([O-])c1c(Cl)c(Cl)cc(Cl)c1Cl`, the outcome was “inactive”. With `C=C(C)C(=O)[O][Sn]([CH2]CCC)([CH2]CCC)[CH2]CCC` the outcome was “inactive”. For `Cc1cc(Cl)ccc1O[C@H](C)C(=O)O`, the outcome was “inactive”. With `CCC(C)c1cccc(C(C)CC)c1O` (stereo not drawn) the outcome was “inactive”. In the case of `O=c1[nH]c(=O)[nH]c(=O)[nH]1`, the outcome was “inactive”. In the case of `C1CCC(NC2CCCCC2)CC1`, the outcome was “inactive”. In the case of `Cc1cc(=O)[nH]o1`, the outcome was “inactive”. In the case of `O=C/C=C/c1ccccc1`, the outcome was “inactive”. In the case of `COP(=S)(OC)Oc1c(Cl)cc(C)cc1Cl`, the outcome was “inactive”.

Target: Hepatocyte nuclear factor 3-beta (Homo sapiens) (UniProt Q9Y261)
Sequence (Q9Y261 whole entry, looked up): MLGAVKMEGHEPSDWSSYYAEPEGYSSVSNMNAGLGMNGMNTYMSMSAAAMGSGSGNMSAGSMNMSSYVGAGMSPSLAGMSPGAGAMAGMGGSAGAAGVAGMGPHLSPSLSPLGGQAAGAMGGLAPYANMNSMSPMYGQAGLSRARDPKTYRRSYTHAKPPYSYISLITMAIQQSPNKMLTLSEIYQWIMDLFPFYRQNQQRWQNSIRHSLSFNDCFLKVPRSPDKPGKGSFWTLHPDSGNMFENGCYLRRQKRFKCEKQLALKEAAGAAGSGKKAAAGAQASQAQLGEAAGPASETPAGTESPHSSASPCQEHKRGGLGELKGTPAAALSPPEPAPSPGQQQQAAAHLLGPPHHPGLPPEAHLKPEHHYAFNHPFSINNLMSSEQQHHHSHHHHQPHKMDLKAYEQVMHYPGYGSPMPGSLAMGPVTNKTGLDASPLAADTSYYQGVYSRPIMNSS
Assay: ATG_FoxA2_CIS: Attagene CIS-FACTORIAL HepG2 Assay for human Forkhead box A2 (FOXA2) (AID 2282942)
Settings: HepG2 cis-reporter transcription factor activity, 24 h; actives raise or lower the signal
Outline: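 Fluorescence signal of reporter cDNA fragments, separated by capillary electrophoresis, reflects endogenous transcription factor activity in transfected HepG2 after 24 h. Both increases and decreases fitted against DMSO.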
For `CC(C#N)CCC#N` (stereo not drawn), the outcome was “inactive”. With `CN(C)N=O` the outcome was “inactive”. For `Cc1ccc(N)cc1Cl`, the outcome was “inactive”. With `Oc1cccc2cccnc12` the outcome was “inactive”. In the case of `BrCCBr`, the outcome was “inactive”. In the case of `O=C(O)C(F)(F)C(F)(F)C(F)(F)C(F)(F)C(F)(F)C(F)(F)C(F)(F)C(F)(F)C(F)(F)C(F)(F)F`, the outcome was “inactive”. With `CC(C)(OO)c1ccccc1` the outcome was “inactive”. For `CC(C)(C)c1cc(O)ccc1O`, the outcome was “inactive”. With `COP(=S)(OC)Oc1ccc(Sc2ccc(OP(=S)(OC)OC)cc2)cc1` the outcome was “inactive”. For `CC(C)c1cccc(C(C)C)c1O`, the outcome was “inactive”. In the case of `O=[N+]([O-])c1ccc(O)c([N+](=O)[O-])c1`, the outcome was “inactive”. With `COC(=O)c1sccc1S(=O)(=O)NC(=O)Nc1nc(C)nc(OC)n1` the outcome was “inactive”. In the case of `CC1(C)CCC(Cc2ccc(Cl)cc2)C1(O)Cn1cncn1` (stereo not drawn), the outcome was “inactive”. For `COC[C@H](C)N(C(=O)CCl)c1c(C)csc1C`, the outcome was “inactive”. With `CCOC(=O)Nc1cccc(OC(=O)Nc2ccccc2)c1` the outcome was “inactive”. With `ClCc1ccccn1` the outcome was “inactive”. With `CCCCP(CCCC)CCCC` the outcome was “inactive”. In the case of `O=C(Cl)c1ccc(Cl)cc1`, the outcome was “inactive”. For `CC1CN1P(=O)(N1CC1C)N1CC1C` (stereo not drawn), the outcome was “inactive”. In the case of `O=P(O)(O)CN(CP(=O)(O)O)CP(=O)(O)O`, the outcome was “inactive”. In the case of `ClCCBr`, the outcome was “inactive”. With `Oc1ccc(-c2ccccc2)cc1` the outcome was “inactive”. With `CCOP(=O)(CN(CCO)CCO)OCC` the outcome was “inactive”. For `CC(C)c1ccc(CO)cc1`, the outcome was “inactive”. In the case of `C[C@]12CCC(=O)C[C@@H]1CC[C@@H]1[C@@H]2CC[C@]2(C)[C@@H](O)CC[C@@H]12`, the outcome was “inactive”. In the case of `ClC1(Cl)C2(Cl)C3(Cl)C4(Cl)C(Cl)(Cl)C5(Cl)C3(Cl)C1(Cl)C5(Cl)C24Cl` (stereo not drawn), the outcome was “inactive”. In the case of `Nc1ccc(N=Nc2ccc(-c3ccc(N=Nc4c(S(=O)(=O)O)cc5cc(S(=O)(=O)O)c(N=Nc6ccccc6)c(O)c5c4N)cc3)cc2)c(N)c1`, the outcome was “inactive”. For `Cc1ccccc1N`, the outcome was “inactive”. For `CC(=[OH+])/C=C(/C)[O-].CC(=[OH+])/C=C(/C)[O-].CC(=[OH+])/C=C(/C)[O-].[Fe]`, the outcome was “inactive”. With `Fc1ccc(C2(Cn3cncn3)OC2c2ccccc2Cl)cc1` (stereo not drawn) the outcome was “inactive”. For `O=[N+]([O-])c1c(Cl)c(Cl)cc(Cl)c1Cl`, the outcome was “inactive”. With `C=C(C)C(=O)[O][Sn]([CH2]CCC)([CH2]CCC)[CH2]CCC` the outcome was “inactive”. With `Cc1cc(Cl)ccc1O[C@H](C)C(=O)O` the outcome was “inactive”. In the case of `CCC(C)c1cccc(C(C)CC)c1O` (stereo not drawn), the outcome was “inactive”. With `O=c1[nH]c(=O)[nH]c(=O)[nH]1` the outcome was “inactive”. With `C1CCC(NC2CCCCC2)CC1` the outcome was “inactive”. With `Cc1cc(=O)[nH]o1` the outcome was “inactive”. For `O=C/C=C/c1ccccc1`, the outcome was “inactive”. In the case of `COP(=S)(OC)Oc1c(Cl)cc(C)cc1Cl`, the outcome was “inactive”.

Source: PubChem BioAssay (EPA / NIEHS)
